KB-3-1 cytotox: KB-3-1 parental cell cytotoxicity | KB-3-1 viability, CellTiter-Glo ATP luminescence, 72 h | Potency, µM (top dose mostly 46.1 µM), most hits filed as cytotoxic | hit rate 1.4% among 400,000 | AID 1347075; also: % is scaled to controls: 0 for no effect and ±100 for the full control effect; nearly all actives have a fitted effect of over 60% in size
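Here the drug-naive KB-3-1 line serves as comparator for MDR sub-line selectivity; cells received compound titrations, 72 h at 37 °C, then CellTiter-Glo readout.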
HT1080 IDH1KD tx: toxicity to HT-1080 IDH1 knockdown cells (counter line); HT-1080 IDH1 knockdown viability, ATP luminescence, 48 h; Potency, µM (series often up to 46.1 µM), for the others: at the top dose activity, negative = toxicity, usual class: cytotoxic; hit rate 2% among 360,000;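 also: 0% = DMSO wells and -100% = cell-free medium wells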
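In this qHTS, HT-1080 cells depleted of IDH1 are exposed for 48 h at 37 °C to compound titrations. Toxicity is scored from CellTiter-Glo luminescence, with DMSO as full viability and medium alone as none.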
ATXN2 expr inh: ATXN2 expression inhibition; AID 1745845; Potency, µM (doses to about 57 µM), for the others: at the top dose activity change, negative = inhibition, hits mostly inhibitors; hit rate 0.72% among 360,000; HEK-293 ATXN2-luciferase reporter, luminescence, 24 h; also: % is scaled to controls: 0 for no effect and ±100 for the full control effect; nearly all actives have a fitted effect of over 55% in size
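ATXN2-luciferase reporter cells (luciferase flanked by upstream and downstream ATXN2 gene portions) were treated 24 h at 37 °C with compounds at up to 57 uM. SteadyGlo luminescence gave expression; GF-AFC fluorescence gave viability.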
KB-V1 cytotox: KB-V1 MDR subline cytotoxicity | KB-V1 MDR cells viability, CellTiter-Glo, 72 h | Potency, µM (titrated, usually from 46.1 µM), hits mostly cytotoxic | hit rate 3.4% among 400,000; also: % is scaled to controls: 0 for no effect and ±100 for the full control effect; nearly all actives have a fitted effect of over 60% in size
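Potencies derive from concentration-effect curves fitted to normalized luminescence (CellTiter-Glo) of KB-V1 cells treated for 72 h at 37 degrees C in phenol-red-free DMEM containing 10% FBS.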
S2 tox: reduces viability in counter-screen for ATXN expression inhibitors; S2 cells (HEK-293 line with an ATXN2-luciferase reporter) viability, CellTiter-Fluor protease fluorescence, 24 h; Potency, µM (series often up to 56.7 µM), usual class: cytotoxic; hit rate 0.49% among 400,000; AID 651635; also: nearly all actives have a fitted effect of over 40% in size
HT1080NT lethal: kills 2HG-producing HT-1080-NT fibrosarcoma cells | HT-1080-NT fibrosarcoma viability, CellTiter-Glo ATP luminescence, 48 h | Potency, µM (series often up to 46.1 µM), for the others: at the highest dose activity, negative = less viability, usual class: cytotoxic | hit rate 1.6% among 360,000 | AID 686970;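 also: NT is the 2HG producing partner of a matched IDH1 knockdown line; 0% = DMSO-treated cells and -100% = media-only wells without cells; nearly all actives have a fitted effect of over 55% in size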
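Read-out is CellTiter-Glo luminescence after 10 minutes at room temperature, following 48 hours' compound treatment of HT-1080-NT cells (750 cells/well, RPMI, 5% FBS, 37 degrees C).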
* = called active by the depositor. Sampled rows, rich in hits. Any-hit rate of the full collection: about 6.2%. Calls follow the shape of the dose curve; as a rule, active = well fitted curve in the direction sought with a large enough effect; inconclusive = small, poorly fitted or top-dose-only effect, or another doubt; inactive = no such curve, though single readings can be large; an effect the other way counts as inactive or inconclusive. Potency is read from the fitted curve at half-maximal effect.

For CC(C)(C)c1ccc(C(=O)CCCSC2=C(C#N)C(c3ccco3)C3=C(CCCC3=O)N2)cc1 (centres undefined) the results were KB-3-1 cytotox inconclusive, HT1080 IDH1KD tx -19.4%, ATXN2 expr inh -23.2%, KB-V1 cytotox 10.3µM*, S2 tox inconclusive and HT1080NT lethal inconclusive.
For COc1ccc(Cl)cc1-c1nc(N)nc(NC2CCCCC2)n1 the results were KB-3-1 cytotox inactive, HT1080 IDH1KD tx 0.4%, ATXN2 expr inh -0.2%, KB-V1 cytotox 18.4µM*, S2 tox inactive and HT1080NT lethal -0.7%.
`O=C(c1ccc2c(c1)CCN2S(=O)(=O)c1ccc(Cl)cc1)N1CCN(c2ccc(F)cc2)CC1` gave KB-3-1 cytotox inactive, ATXN2 expr inh -21.4%, KB-V1 cytotox inconclusive and S2 tox inconclusive.
`Cc1nn(-c2ccccc2)c(N)c1N=Nc1ccccc1` gave KB-3-1 cytotox inconclusive, HT1080 IDH1KD tx inconclusive, ATXN2 expr inh 162.6%, KB-V1 cytotox inconclusive, S2 tox inconclusive and HT1080NT lethal inconclusive.
Screening CC(C)Cn1c(-c2csc(C(C)C)c2)n[nH]c1=S returned KB-3-1 cytotox inactive, HT1080 IDH1KD tx 4.4%, ATXN2 expr inh -19.9%, KB-V1 cytotox inactive, S2 tox inactive and HT1080NT lethal -16.4%.
Screening CCC1CN(Cc2cn[nH]c2-c2ccc(OC)cc2)Cc2cc(OC)ccc2O1 (centres undefined) returned S2 tox inactive.
For CCCOC(=O)C1=C(C)CS[C@@H]2[C@H](NC(=O)COc3ccccc3)C(=O)N12 the results were KB-3-1 cytotox inactive and KB-V1 cytotox inactive.
Screening CCCN(CC(=O)Nc1ccc(NC(C)=O)cc1)CC(=O)Nc1ccc(F)c(F)c1F returned KB-3-1 cytotox inactive, HT1080 IDH1KD tx -16.6%, ATXN2 expr inh -2.4%, KB-V1 cytotox inactive, S2 tox inactive and HT1080NT lethal -4.7%.
`C=CCn1c(=S)[nH]c2nc3c(cc2c1=O)CCCC3` gave KB-3-1 cytotox inconclusive, HT1080 IDH1KD tx 8.91µM*, ATXN2 expr inh 30.5%, KB-V1 cytotox inactive, S2 tox inactive and HT1080NT lethal 8.91µM*.
For COc1cccc(CNC(=O)CN(c2ccc(C(C)C)cc2)S(=O)(=O)c2c(C)n[nH]c2C)c1 the results were KB-3-1 cytotox inactive, ATXN2 expr inh inconclusive, KB-V1 cytotox inactive and S2 tox inconclusive.
Cc1cc(C)cc(NC(=O)C2CC23CCN(Cc2ccc4ncccc4c2)CC3)c1 (centres undefined) was read as S2 tox inactive.
For CC1(C)OB(c2cnc(C#N)nc2)OC1(C)C the results were HT1080 IDH1KD tx -0.9% and HT1080NT lethal -0.2%.
O=C(Nc1ccc(N2CCN(C(=O)c3cccs3)CC2)cc1)c1ccccc1Cl was read as KB-3-1 cytotox 16.4µM*, HT1080 IDH1KD tx 9.2µM*, ATXN2 expr inh -29.2%, KB-V1 cytotox inconclusive, S2 tox inactive and HT1080NT lethal inconclusive.
`COc1ccc(OC)c2[nH]c(=O)c(CCNC(=O)c3ccc(S(=O)(=O)N(C)C)cc3)cc12` gave KB-3-1 cytotox inactive, HT1080 IDH1KD tx 6.6%, ATXN2 expr inh 14.1%, KB-V1 cytotox inactive, S2 tox inactive and HT1080NT lethal 5.5%.
CC[C@H]1OC(=O)[C@H](C)[C@@H](O[C@H]2C[C@@](C)(OC)[C@@H](O)[C@H](C)O2)[C@H](C)[C@@H](O[C@@H]2O[C@H](C)C[C@H](N(C)C)[C@H]2O)[C@](C)(O)C[C@H](C)C(=NOCOCCOC)[C@H](C)[C@@H](O)[C@]1(C)O was read as ATXN2 expr inh -10.3% and S2 tox inactive.
Screening CC1CCCN(S(=O)(=O)c2ccc(C(=O)Nc3nnc(-c4ccccc4Cl)o3)cc2)C1 (centres undefined) returned KB-3-1 cytotox 7.31µM*, HT1080 IDH1KD tx inconclusive, ATXN2 expr inh inconclusive, KB-V1 cytotox inconclusive, S2 tox inactive and HT1080NT lethal -7.9%.
`O=C(Nc1ccc(N2CCN(C(=O)c3cccs3)CC2)cc1)c1ccccc1F` gave KB-3-1 cytotox inconclusive, HT1080 IDH1KD tx -18.8%, ATXN2 expr inh -24.0%, KB-V1 cytotox 7.31µM*, S2 tox inactive and HT1080NT lethal -25.6%.
COc1cc(-c2ccc3ncnc(NCc4ccc(C)o4)c3c2)cc(OC)c1OC was read as KB-3-1 cytotox inconclusive and KB-V1 cytotox inactive.
Screening CCOC(=O)[C@]12CCCC=C1N(Cc1ccc3c(c1)OCO3)C(=O)[C@H](CC(=O)NCCCCc1ccccc1)C2 returned KB-3-1 cytotox inconclusive, HT1080 IDH1KD tx 11.6µM*, ATXN2 expr inh inconclusive, KB-V1 cytotox inconclusive, S2 tox inconclusive and HT1080NT lethal inconclusive.
For FC(F)(F)c1cc(CO[C@@H]2CCCN[C@@H]2c2ccccc2)cc(C(F)(F)F)c1 the results were KB-3-1 cytotox inactive, HT1080 IDH1KD tx 23.1µM*, ATXN2 expr inh inconclusive, KB-V1 cytotox inactive and HT1080NT lethal inconclusive.
N#CC1(c2ccc(NC(=O)c3ccccc3F)cc2)CCCC1 was read as KB-3-1 cytotox inconclusive, HT1080 IDH1KD tx -6.4%, ATXN2 expr inh 70.9%, KB-V1 cytotox 23.1µM*, S2 tox inactive and HT1080NT lethal -7.4%.
`CCOc1ccc(N(CC(=O)NC2CCCC2)S(=O)(=O)c2c(C)noc2C)cc1` gave KB-3-1 cytotox inactive, HT1080 IDH1KD tx 5.6%, ATXN2 expr inh 6.1%, KB-V1 cytotox inactive, S2 tox inactive and HT1080NT lethal 0.0%.
`Cc1ccc(C)c(-c2[nH]c3c(c2-c2c(-n4cccc4)n(C)c(=O)[nH]c2=O)c(=O)[nH]c(=O)n3C)c1` gave KB-3-1 cytotox inactive, ATXN2 expr inh 1.0%, KB-V1 cytotox inactive and S2 tox inactive.
Cc1nc2cc(NC(=O)[C@@H]3C[C@@H](Sc4ccccn4)CN3Cc3cccc(F)c3)ccc2s1 was read as S2 tox inactive.
Screening CC1CCN(C(c2cccs2)c2nnnn2Cc2ccccc2)CC1 (centres undefined) returned KB-3-1 cytotox inconclusive, HT1080 IDH1KD tx -24.4%, ATXN2 expr inh -0.1%, KB-V1 cytotox 14.6µM*, S2 tox inactive and HT1080NT lethal -18.2%.
CCN1CCCC1CNCc1cccc(OC)c1OCc1ccc(F)cc1 (centres undefined) was read as KB-3-1 cytotox inactive, HT1080 IDH1KD tx -8.7%, ATXN2 expr inh 5.7%, KB-V1 cytotox 11.6µM*, S2 tox inactive and HT1080NT lethal 0.8%.
